In PubChem BioAssay AID1159580 (chemical genetic matrix, 2015):
Several values for one entry are separate records, joined by “and”; a condition that tells them apart may be missing. Equal values may be shown once. Out of some 5,500 compounds screened, about 2,000 (36%) were called active. Another 18% or so got no clear call; they are omitted. No stated cut-off is given here; in the data, active means normalized growth mostly below about 0.91 (no sharp cut-off); inconclusive means no clear call, values can overlap the other calls; inactive means mostly above about 0.92. Some of the results follow.

Test: chemical genetic growth profiling, strain panel (AID 1159580);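 further: tested at 20 µM; growth read once vehicle control cultures reached saturation at 30 °C; 1 = growth at the plate median or of vehicle wells; lower values mean less growth of the strain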
Settings: S. cerevisiae deletion strains, growth OD

Measured: normalized growth

COc1cc(NS(=O)(=O)c2ccc(N)cc2)nc(OC)n1
inactive: locus YAL021C, strain ccr4, hits give low values 0.976 | locus YAL026C, strain drs2, hits give low values 0.982 | locus YAL030W, strain snc1, hits give low values 0.976 | locus YBL061C, strain skt5, hits give low values 0.97 | locus YBR009C, strain hhf1, hits give low values 0.977 | locus YBR021W, strain FUR4, hits give low values 0.983 | locus YBR023C, strain chs3, hits give low values 0.977 | locus YBR171W, strain sec66, hits give low values 0.968 | locus YBR229C, strain ROT2, hits give low values 0.987 | locus YBR231C, strain swc5, hits give low values 0.971 | locus YBR279W, strain paf1, hits give low values 0.961 | locus YCL011C, strain gbp2, hits give low values 0.986 | locus YCL016C, strain dcc1, hits give low values 0.978 | locus YCL029C, strain bik1, hits give low values 0.978 | locus YCL061C, strain MRC1, hits give low values 0.97 | locus YCL069W, strain vba3, hits give low values 0.985 | locus YCR088W, strain abp1, hits give low values 0.962 | locus YDL005C, strain med2, hits give low values 0.979 | locus YDL035C, strain GPR1, hits give low values 0.976 | locus YDL040C, strain nat1, hits give low values 0.963 | locus YDL074C, strain BRE1, hits give low values 0.995 | locus YDL101C, strain DUN1, hits give low values 0.985 | locus YDL134C, strain PPH21, hits give low values 0.968 | locus YDL185W, strain tfp1, hits give low values 0.982 | locus YDL192W, strain arf1, hits give low values 0.984 | locus YDR001C, strain nth1, hits give low values 0.978 | locus YDR069C, strain doa4, hits give low values 0.957 | locus YDR101C, strain arx1, hits give low values 0.999 | locus YDR137W, strain rgp1, hits give low values 0.984 | locus YDR150W, strain NUM1, hits give low values 0.999 | locus YDR159W, strain sac3, hits give low values 0.933 | locus YDR162C, strain NBP2, hits give low values 0.98 | locus YDR195W, strain ref2 0.942 | locus YDR297W, strain sur2, hits give low values 0.983 | locus YDR318W, strain mcm21, hits give low values 0.989 | locus YDR334W, strain swr1, hits give low values 0.974 | locus YDR335W, strain msn5, hits give low values 0.981 | locus YDR388W, hits give low values 0.977 | locus YDR392W, strain spt3, hits give low values 0.984 | locus YDR502C, strain sam2, hits give low values 0.98 | locus YEL003W, strain gim4, hits give low values 0.991 | locus YEL037C, strain rad23, hits give low values 0.965 | locus YEL061C, strain CIN8 (second series), hits give low values 0.986 | locus YEL061C, strain CIN8, hits give low values 1 | locus YER015W, strain faa2, hits give low values 0.99 | locus YER016W, strain bim1, hits give low values 0.988 | locus YER110C, hits give low values 0.972 | locus YER111C, strain swi4, hits give low values 0.973 | locus YER155C, strain BEM2 (second series), hits give low values 0.95 | locus YER155C, strain BEM2, hits give low values 0.996 | locus YER167W, strain BCK2, hits give low values 0.977 | locus YFR010W, strain ubp6, hits give low values 0.976 | locus YGL078C, strain dbp3, hits give low values 0.985 | locus YGL086W, strain mad1, hits give low values 0.997 | locus YGL167C, strain pmr1, hits give low values 0.976 | locus YGL173C, strain kem1, hits give low values 0.951 | locus YGL227W, strain vid30, hits give low values 0.97 | locus YGL240W, strain doc1, hits give low values 0.97 | locus YGL248W, strain PDE1, hits give low values 1.01 | locus YGL253W, strain hxk2, hits give low values 0.977 | locus YGR078C, strain PAC10, hits give low values 1.01 | locus YGR135W, strain pre9, hits give low values 0.979 | locus YGR229C, strain SMI1, hits give low values 0.982 | locus YGR252W, strain gcn5, hits give low values 1.03 | locus YHR013C, strain ard1, hits give low values 0.988 | locus YHR027C, strain rpn1, hits give low values 0.981 | locus YHR030C, strain SLT2, hits give low values 0.986 and 0.975 | locus YHR079C, strain IRE1 (second series), hits give low values 0.991 | locus YHR079C, strain IRE1, hits give low values 0.978 | locus YHR094C, strain hxt1, hits give low values 0.98 | locus YHR129C, strain ARP1, hits give low values 0.985 | locus YHR142W, strain chs7, hits give low values 0.969 | locus YHR200W, strain rpn10, hits give low values 0.993 | locus YIL066C, strain RNR3, hits give low values 0.982 | locus YIL073C, strain SPO22, hits give low values 0.87 | locus YIL125W, strain kgd1, hits give low values 0.994 | locus YIR030C, strain dcg1, hits give low values 0.997 | locus YJL092W, strain hpr5, hits give low values 0.982 | locus YJL095W, strain BCK1 (second series), hits give low values 0.963 | locus YJL095W, strain BCK1, hits give low values 1.03 and 0.977 | locus YJL115W, strain asf1, hits give low values 0.966 | locus YJL129C, strain trk1, hits give low values 0.969 | locus YJL134W, strain LCB3, hits give low values 0.986 | locus YJL154C, strain vps35, hits give low values 0.965 | locus YJL164C, strain tpk1, hits give low values 1 | locus YJL166W, strain qcr8, hits give low values 0.978 | locus YJL168C, strain set2, hits give low values 0.989 | locus YJL187C, strain SWE1 (second series), hits give low values 0.994 | locus YJL187C, strain SWE1, hits give low values 0.976 | locus YJR043C, strain POL32, hits give low values 0.982
